Laboratory results as given in PubChem BioAssay AID720561 (Broad Institute, 2013).
Measured potencies and affinities stand elsewhere.

Assay: suppression of HIF-dependent reporter luminescence – cell-based, dry powder samples, 2158-07, ARNT-TACC3 inhibitor project, dose response (AID 720561)
Conditions: HIF luciferase reporter cells; series mostly up to 50 µM; activity change, negative = inhibition: at the top concentration; call rule not given here

Activity change, negative = inhibition, inactive:
O=C(CSc1ccc(-c2ccccn2)nn1)N1CCCC1 118%
O=C(CSc1ccc(-c2ccccn2)nn1)NC1CCCCC1 118% [at 26 µM]
FC(F)(F)c1cc(-c2nn[nH]n2)cc(C(F)(F)F)c1 -1.41%
Cc1c(C(=O)N(C)C)sc2nc(-c3ccccn3)[nH]c(=O)c12 76.3%
O=C(CSc1ccc(-c2ccccn2)nn1)Nc1ccccc1 226%
C=CC1=C(C(=O)O)N2C(=O)[C@@H](NC(=O)/C(=N\O)c3csc(N)n3)[C@H]2SC1 (stereo in doubt) -6.02%
CC1CCN(S(=O)(=O)c2ccc(C(=O)Nc3nnc(-c4ccno4)o3)cc2)CC1 -3.2%
Cc1ccc(C(=O)Nc2nc(-c3ccccn3)cs2)cc1S(=O)(=O)N1CCOCC1 128% [at 26 µM]
CC1CCN(S(=O)(=O)c2ccc(C(=O)Nc3nnc(-c4ccccn4)o3)cc2)CC1 0.208%
